From PubChem BioAssay (EPA / NIEHS)
Activity calls are given as the source filed them. The calls were made as follows: active = hit-call score of the fitted dose curve at least 0.9, where 1 is the maximum; inactive = score below 0.9.

Experiment: ATG_M_06_CIS: Attagene CIS-FACTORIAL HepG2 Assay for M06 Transcription Factor (Internal Marker) (AID 2282950)
Conditions: HepG2 Attagene CIS-FACTORIAL M06 internal marker reporter; actives raise or lower the signal
Procedure: ATG_CIS is a cell-based, multiplexed-readout assay that uses HepG2, a human liver cell line, with measurements taken at 24 hours after chemical dosing in a 24-well plate.ATG_M_06_CIS is one of 52 assay component(s) measured or calculated from the ATG_CIS assay. It is designed to make measurements of mRNA induction, a form of inducible reporter, as detected with fluorescence intensity signals by Reverse transcription polymerase chain reaction (RT-PCR) and Capillary electrophoresis technology.Data from the assay component ATG_M_06_CIS was analyzed into 1 assay endpoint. This assay endpoint, ATG_M_06_CIS, was analyzed with bidirectional fitting relative to DMSO as the negative control and baseline of activity. Using a type of inducible reporter, measures of mRNA for gain or loss-of-signal activity can be used to understand the background control at the transcription factor-level as they relate to the gene . Furthermore, this assay endpoint can be referred to as a secondary readout, because this assay has produced multiple assay endpoints where this one serves a background control function. To generalize the intended target to other relatable targets, this assay endpoint is annotated to the background measurement intended target family, where the subfamily is internal marker.
Human liver HepG2 cells are transiently transfected with multiple reporter transcription units (MRTUs) in 6-well plates using FuGene 6 reagent (Roche; 3 ml FuGene/1 mg DNA). The MRTU constructs are regulated by a cis-regulating element (promoter). […] A major difference between the CIS and TRANS system is that in CIS activities of endogenous TFs are measured, whereas the TRANS assay evaluates changes in activities of exogenous, chimeric NR-Gal4 proteins. […] At the end of 24 hour incubation, total RNA was isolated using TriZol reagent (Invitrogen). The isolated RNA is then reverse-transcribed using oligo(dT) primer and Mo-MLV reverse transcriptase (Invitrogen) with DNAse I (Ambion) treatment for 30 min. The one-tenth of the produced cDNA was amplified by PCR using Taq DNA polymerase (Invitrogen) and two reporter sequence-specific primers. The PCR products were fluorescently labeled by primer extension with 6-arboxyfluorescein (6-FAM) 5'-labeled reporter sequence-specific primer (2 min at 95 C, 20 s at 68 C and 10 min at 72 C) and these products were digested with 5U of HpaI (New England Biolabs) for 2h at 37 C. The fragments were purified using Qiaquick PCR columns (Qiagen), analyzed on an ABI 3130xL genetic analyzer (Applied Biosystems) with peak positions identified by using a set of X-rhodamine (ROX)-labeled MapMarker1000 molecular weight standards (BioVentures). The raw capillary electrophoresis data was processed using Attagraph software (Attagene).

outcome, inactive:
CC[C@H]1OC(=O)[C@H](C)[C@@H](O[C@H]2C[C@@](C)(OC)[C@@H](O)[C@H](C)O2)[C@H](C)[C@@H](O[C@@H]2O[C@H](C)C[C@H](N(C)C)[C@H]2O)[C@](C)(O)C[C@@H](C)C(=NOCOCCOC)[C@H](C)[C@@H](O)[C@]1(C)O
CCC(CC)C(=O)O
O=C(Cl)c1cc(C(=O)Cl)cc(C(=O)Cl)c1
CCCCCCCCCCCCCOP(=O)(O)O
Cc1ccc(N)c([N+](=O)[O-])c1
CCCCCCCCCCOC(C)=O
CCOC(=O)CC(C(C)=O)C(C)=O
CCCCCCOC(=O)C(C)CC (stereo not given)
COC=O
CC(C)(C)c1ccc(OC(=O)c2ccccc2O)cc1
CC=CC(=O)N(CC)c1ccccc1C
CCOC(F)(F)C(F)(F)C(F)(F)C(F)(F)F
CC(C)(c1cc(Br)c(OCCO)c(Br)c1)c1cc(Br)c(OCCO)c(Br)c1
CCN(Cc1cccc(S(=O)(=O)O)c1)c1ccc(C(=C2C=CC(=[N+](CC)Cc3cccc(S(=O)(=O)[O-])c3)C=C2)c2ccccc2)cc1
N#CCc1ccc(Cl)cc1Cl
FC(F)(F)C(=NOCC1OCCO1)c1ccc(Cl)cc1
CCOC(=O)N1CCC(=C2c3ccc(Cl)cc3CCc3cccnc32)CC1
OC1CCCC1
CCCCCCC1(C)CCC(=O)O1 (stereo not given)
O=S(=O)(O)c1ccccc1C=Cc1ccc(-c2ccc(C=Cc3ccccc3S(=O)(=O)O)cc2)cc1
CC(=O)OCc1ccco1
O=c1c2ccccc2nnn1CCl
CCOc1ccc(N)c([N+](=O)[O-])c1
O=C(O)C(c1ccc(Cl)cc1)c1ccc(Cl)cc1
O=c1[nH]c(=O)c2[nH]c(=O)[nH]c2[nH]1
C=CC(C)(CCC=C(C)C)OC(=O)CC(C)C (stereo not given)
C1CN(SSN2CCOCC2)CCO1
C=C[Si](C)(C)O[Si](C)(C)C=C
CCOc1nc(F)cc2nc(S(=O)(=O)Nc3c(Cl)cccc3C(=O)OC)nn12
SCCc1cnccn1
CC(=O)Oc1ccc(C(C)=O)cc1
CCCCCCCCCCOS(=O)(=O)O
COCCCOCCCOC
CCCCC(CC)COC(=O)c1ccccc1 (stereo not given)
O=C1CCCCCN1SSN1CCCCCC1=O
C=C(C)C(=O)OCCOc1ccccc1
CCO[Si](CCCN=C=O)(OCC)OCC
O=C(c1ccccc1)C1CCC1
CC1=NN(c2cc(S(=O)(=O)O)ccc2Cl)C(=O)C1N=Nc1ccccc1 (stereo not given)
OCCCS
